# Experimental data reported in PubChem BioAssay (EPA / NIEHS).
# Values joined by “and” are separate entries in the source; they are usually repeats but may differ in a detail not shown here. Equal entries are not always repeated. Results filed as inconclusive are left out. More than one record can exist for a structure, and the calls need not agree. Active and inactive are the calls of the source. How the source made its calls, unless noted: active means hit-call score of the fitted dose curve at least 0.9, where 1 is the maximum; inactive means score below 0.9.
# Key:
# [1] = ATG_SREBP_CIS: Attagene CIS-FACTORIAL HepG2 Assay for human Sterol Regulatory Element Binding (SREBP) (AID 2282962); conditions: HepG2 Attagene cis-factorial SREBP reporter, mRNA; actives raise or lower the signal
# Summary of the method: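 mRNA induction of transfected cis-promoter reporters in HepG2 cells, 24 h post-dose. Detection: RT-PCR with 6-FAM-labelled products, HpaI digest, capillary electrophoresis. DMSO served as negative control and baseline.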
# [2] = target: Signal transducer and activator of transcription 3 (Homo sapiens) (UniProt P40763); assay: ATG_STAT3_CIS: Attagene CIS-FACTORIAL HepG2 Assay for human Signal Transducer and Activator of Transcription 3 (STAT3) (AID 2282963); conditions: HepG2, Attagene cis-factorial STAT3 reporter transcription; actives raise or lower the signal
# Summary of the method: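 HepG2 cells transiently transfected with multiple cis-element-driven reporter units report endogenous transcription factor activity. After 24 h compound exposure, reporter mRNA is measured by RT-PCR, 6-FAM labelling, HpaI digestion and capillary electrophoresis. Fitted bidirectionally versus DMSO.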
# [3] = ATG_TA_CIS: Attagene CIS-FACTORIAL HepG2 Assay for human TA Basal Promoter (AID 2282964); conditions: HepG2 Attagene CIS-factorial TA basal promoter reporter; actives raise or lower the signal
# Summary of the method: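 HepG2 cells transiently transfected with multiple reporter units under cis promoter elements, reporting endogenous transcription factor activity; this endpoint tracks the TA basal promoter as background control. Reporter mRNA after 24 h dosing measured by RT-PCR/capillary electrophoresis; bidirectional fits versus DMSO.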
# [4] = ATG_TCF_b_cat_CIS: Attagene CIS-FACTORIAL HepG2 Assay for human T-Cell-Factor with beta-catenin (TCF/b-cat) (AID 2282965); conditions: HepG2 TCF/beta-catenin cis-reporter transcription, actives raise or lower the signal
# Summary of the method: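 HepG2, transient MRTU transfection, cis-element-driven reporters (endogenous TFs). 24 h compound exposure. Readout: reporter mRNA by RT-PCR + 6-FAM primer extension, HpaI digest, capillary electrophoresis. Gain/loss fit vs DMSO baseline.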
# [5] = ATG_TAL_CIS: Attagene CIS-FACTORIAL HepG2 Assay for human TAL Basal Promoter (AID 2282966); conditions: HepG2 Attagene cis-factorial TAL promoter reporter; actives raise or lower the signal;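 further: background control endpoint measuring basal TAL promoter reporter mRNA not a specific factor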
# Summary of the method: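 HepG2 cells transiently transfected with multiplexed cis-promoter reporter units, dosed 24 h. Reporter mRNA quantified by RT-PCR, 6-FAM labelling, HpaI digestion and capillary electrophoresis; TAL basal promoter serves as background control, fitted bidirectionally versus DMSO.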
# [6] = ATG_TGFb_CIS: Attagene CIS-FACTORIAL HepG2 Assay for human Transforming Growth Factor (TGF) (AID 2282967); conditions: HepG2 Attagene CIS TGFb reporter, mRNA transcription; actives raise or lower the signal
# Summary of the method: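 HepG2 cells transiently transfected with cis-promoter-driven multiple reporter units measure endogenous TF activity; reporter mRNA quantified at 24 h by RT-PCR, FAM labeling, HpaI digestion and capillary electrophoresis. Bidirectional fit vs DMSO.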
# [7] = ATG_VDRE_CIS: Attagene CIS-FACTORIAL HepG2 Assay for human Vitamin D Receptor Element (VDRE) (AID 2282968); conditions: HepG2 VDRE cis-reporter transcription, actives raise or lower the signal
# Summary of the method: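 Transiently transfected HepG2 cells carrying cis-regulated reporter transcription units were exposed for 24 h. Reporter mRNA was measured by RT-PCR with fluorescent labelling and capillary electrophoresis, and fitted in both directions against DMSO.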
# [8] = target: Estrogen receptor (Homo sapiens) (UniProt P03372); assay: ATG_ERa_TRANS: Attagene TRANS-FACTORIAL HepG2 Assay for human Estrogen Receptor alpha (ERa) (AID 2282970; active means hit-call score of the fitted dose curve at least 0.9, where 1 is the maximum); conditions: HepG2 Attagene TRANS ERa GAL4 reporter, mRNA
# Summary of the method: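 HepG2 cells transiently transfected with multiplexed GAL4-UAS reporter units read out chimeric NR-Gal4 activity. After 24 h compound exposure, reporter mRNA was quantified by RT-PCR, 6-FAM labeling, HpaI digestion and capillary electrophoresis, relative to DMSO.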
# [9] = target: Nuclear receptor subfamily 1 group I member 3 (Homo sapiens) (UniProt Q14994); assay: ATG_CAR_TRANS: Attagene TRANS-FACTORIAL HepG2 Assay for human Constitutive Androstane Receptor (CAR) (AID 2282969; active means hit-call score of the fitted dose curve at least 0.9, where 1 is the maximum;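 further: activators raise reporter mRNA above DMSO so AC50 marks induction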); conditions: HepG2 Attagene TRANS-FACTORIAL CAR reporter
# Summary of the method: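 HepG2 cells transiently transfected with GAL4-UAS reporter units; TRANS format reads activity of exogenous chimeric NR-Gal4 protein. After 24 h dosing, reporter mRNA quantified by RT-PCR, 6-FAM labelling and capillary electrophoresis; gain of signal fitted against DMSO.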
# [10] = target: Transcription factor Sp1 (Homo sapiens) (UniProt P08047); assay: ATG_Sp1_CIS: Attagene CIS-FACTORIAL HepG2 Assay for human Specificity Protein 1 (Sp1) (AID 2282961); conditions: HepG2 Sp1 cis-reporter transcription, actives raise or lower the signal
# Summary of the method: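 Read-out: fluorescence of 6-FAM-labeled, HpaI-digested RT-PCR products separated by capillary electrophoresis. HepG2 cells carried transfected cis-element reporter units and were exposed to chemicals for 24 h; gain or loss of signal fitted relative to DMSO.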
# Signal transducer and activator of transcription 3 (Homo sapiens), sequence (P40763 whole entry, looked up): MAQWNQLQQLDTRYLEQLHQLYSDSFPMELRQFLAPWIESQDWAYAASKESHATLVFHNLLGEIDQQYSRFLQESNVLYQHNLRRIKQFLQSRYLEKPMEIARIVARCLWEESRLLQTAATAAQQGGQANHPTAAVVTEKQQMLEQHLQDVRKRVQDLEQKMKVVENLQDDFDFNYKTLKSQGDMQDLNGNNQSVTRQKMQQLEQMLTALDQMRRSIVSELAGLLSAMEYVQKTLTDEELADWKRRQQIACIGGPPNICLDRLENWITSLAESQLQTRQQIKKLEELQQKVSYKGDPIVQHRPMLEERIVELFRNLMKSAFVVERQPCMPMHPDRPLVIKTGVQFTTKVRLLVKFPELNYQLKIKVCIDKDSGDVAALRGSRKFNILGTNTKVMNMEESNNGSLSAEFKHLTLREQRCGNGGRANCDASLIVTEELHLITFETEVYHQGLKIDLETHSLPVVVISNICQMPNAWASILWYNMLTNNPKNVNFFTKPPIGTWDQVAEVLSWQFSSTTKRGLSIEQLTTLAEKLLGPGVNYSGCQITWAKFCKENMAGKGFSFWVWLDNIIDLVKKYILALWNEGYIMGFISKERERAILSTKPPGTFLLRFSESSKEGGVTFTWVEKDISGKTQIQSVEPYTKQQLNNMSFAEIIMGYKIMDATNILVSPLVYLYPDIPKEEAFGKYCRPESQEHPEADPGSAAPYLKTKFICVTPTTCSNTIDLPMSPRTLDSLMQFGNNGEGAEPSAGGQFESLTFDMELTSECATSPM
# Nuclear receptor subfamily 1 group I member 3 (Homo sapiens), sequence (Q14994 whole entry, looked up, the tested form may be a part): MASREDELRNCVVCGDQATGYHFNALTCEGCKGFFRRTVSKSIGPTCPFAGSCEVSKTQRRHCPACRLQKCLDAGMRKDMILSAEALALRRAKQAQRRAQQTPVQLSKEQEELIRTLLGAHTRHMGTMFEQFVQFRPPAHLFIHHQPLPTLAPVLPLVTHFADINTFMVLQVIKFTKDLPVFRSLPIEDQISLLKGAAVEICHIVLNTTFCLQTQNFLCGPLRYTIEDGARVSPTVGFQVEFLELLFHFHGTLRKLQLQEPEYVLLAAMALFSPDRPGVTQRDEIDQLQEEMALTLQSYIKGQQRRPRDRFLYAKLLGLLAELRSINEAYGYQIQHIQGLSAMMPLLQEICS
# Estrogen receptor (Homo sapiens), sequence (P03372 whole entry, looked up, the tested form may be a part): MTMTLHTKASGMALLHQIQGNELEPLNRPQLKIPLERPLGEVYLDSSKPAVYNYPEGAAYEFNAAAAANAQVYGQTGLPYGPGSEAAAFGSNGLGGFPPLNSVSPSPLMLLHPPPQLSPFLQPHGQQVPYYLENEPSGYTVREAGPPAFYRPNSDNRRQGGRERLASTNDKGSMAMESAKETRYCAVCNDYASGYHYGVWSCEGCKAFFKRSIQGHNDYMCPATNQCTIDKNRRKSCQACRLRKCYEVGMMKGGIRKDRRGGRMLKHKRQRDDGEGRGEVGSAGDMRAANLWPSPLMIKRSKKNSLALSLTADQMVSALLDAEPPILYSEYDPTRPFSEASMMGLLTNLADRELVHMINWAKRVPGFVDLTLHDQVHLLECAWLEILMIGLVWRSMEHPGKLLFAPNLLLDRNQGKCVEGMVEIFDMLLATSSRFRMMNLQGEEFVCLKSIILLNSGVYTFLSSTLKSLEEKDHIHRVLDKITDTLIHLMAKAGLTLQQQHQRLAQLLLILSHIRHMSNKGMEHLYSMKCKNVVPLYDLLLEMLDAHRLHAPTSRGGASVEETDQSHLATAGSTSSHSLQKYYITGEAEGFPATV
# Transcription factor Sp1 (Homo sapiens), sequence (P08047 whole entry, looked up): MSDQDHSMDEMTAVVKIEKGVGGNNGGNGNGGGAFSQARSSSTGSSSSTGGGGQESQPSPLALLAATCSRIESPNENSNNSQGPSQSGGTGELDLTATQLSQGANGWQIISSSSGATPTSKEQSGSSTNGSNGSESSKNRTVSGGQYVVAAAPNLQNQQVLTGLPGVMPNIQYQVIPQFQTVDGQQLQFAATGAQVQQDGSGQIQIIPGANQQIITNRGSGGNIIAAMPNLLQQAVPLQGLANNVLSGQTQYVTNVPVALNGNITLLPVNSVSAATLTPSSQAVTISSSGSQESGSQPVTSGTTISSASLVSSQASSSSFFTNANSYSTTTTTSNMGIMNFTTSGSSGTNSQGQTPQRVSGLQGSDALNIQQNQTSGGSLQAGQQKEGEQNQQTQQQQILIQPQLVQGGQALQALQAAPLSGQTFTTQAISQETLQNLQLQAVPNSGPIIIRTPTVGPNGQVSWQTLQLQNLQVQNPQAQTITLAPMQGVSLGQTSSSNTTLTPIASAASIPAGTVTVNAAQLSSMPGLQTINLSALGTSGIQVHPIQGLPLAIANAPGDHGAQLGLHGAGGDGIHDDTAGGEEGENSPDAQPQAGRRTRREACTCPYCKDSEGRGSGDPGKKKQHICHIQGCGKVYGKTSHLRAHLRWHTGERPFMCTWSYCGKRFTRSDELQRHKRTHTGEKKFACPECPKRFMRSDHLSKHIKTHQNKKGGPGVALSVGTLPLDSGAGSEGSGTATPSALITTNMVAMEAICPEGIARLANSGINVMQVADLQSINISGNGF
smiles,measurement,setting,value
ClCCN1CCOCC1,outcome,[1],inactive
same,outcome,[2],inactive
same,outcome,[3],inactive
same,outcome,[4],inactive
same,outcome,[5],inactive
same,outcome,[6],inactive
same,outcome,[7],inactive
same,outcome,[8],inactive
Clc1cnc(Oc2ccc(Oc3ncc(Cl)cc3Cl)cc2)c(Cl)c1,outcome,[1],inactive
same,outcome,[2],inactive
same,outcome,[3],inactive
same,outcome,[4],inactive
same,outcome,[5],inactive
same,outcome,[6],inactive
same,AC50,[7],20 µM (active)
same,outcome,[9],inactive
O=C(NC(=O)c1c(F)cccc1F)Nc1cc(Cl)c(F)c(Cl)c1F,outcome,[1],inactive
same,outcome,[2],inactive
same,outcome,[4],inactive
same,outcome,[5],inactive
same,outcome,[6],inactive
same,outcome,[7],inactive
same,outcome,[9],inactive
CNC(=O)CSP(=O)(OC)OC,outcome,[1],inactive
same,outcome,[2],inactive
same,outcome,[3],inactive
same,outcome,[4],inactive
same,outcome,[5],inactive
Nc1ccc(-c2ccccc2)cc1,outcome,[1],inactive
same,outcome,[3],inactive
same,outcome,[4],inactive
same,outcome,[5],inactive
same,outcome,[6],inactive
same,outcome,[7],inactive
same,outcome,[9],inactive
same,AC50,[8],14.8 µM (active)
OCC(c1ccc(Cl)cc1)c1ccc(Cl)cc1,AC50,[1],60.9 µM (active)
same,outcome,[2],inactive
same,AC50,[3],60.7 µM (active)
same,outcome,[4],inactive
same,outcome,[5],inactive
same,outcome,[6],inactive
same,outcome,[7],inactive
same,outcome,[8],inactive
CCCCCCCCCCCCCl,outcome,[1],inactive
same,outcome,[3],inactive
same,outcome,[4],inactive
same,outcome,[5],inactive
same,outcome,[6],inactive
same,outcome,[7],inactive
same,outcome,[8],inactive
CC(C)[C@H](C(=O)OC(C#N)c1cccc(Oc2ccccc2)c1)c1ccc(OC(F)F)cc1 (stereo not given in full),outcome,[1],inactive
same,outcome,[2],inactive
same,outcome,[3],inactive
same,outcome,[4],inactive
same,outcome,[5],inactive
same,outcome,[6],inactive
same,AC50,[7],1.08 µM (active)
same,outcome,[9],inactive
CC(c1ccccc1)(c1ccc(O)cc1)c1ccc(O)cc1,AC50,[1],13.2 µM (active)
same,outcome,[2],inactive
same,outcome,[3],inactive
same,AC50,[4],16.9 µM (active)
same,outcome,[5],inactive
same,outcome,[6],inactive
same,AC50,[7],1.8 µM (active)
same,AC50,[8],0.145 µM (active)
O=C(Cc1ccccc1)OCCc1ccccc1,outcome,[1],inactive
same,outcome,[2],inactive
same,outcome,[3],inactive
same,outcome,[4],inactive
same,outcome,[5],inactive
same,AC50,[6],115 µM (active)
same,outcome,[7],inactive
same,outcome,[8],inactive
O=[N+]([O-])c1ccccc1O,outcome,[1],inactive
same,outcome,[2],inactive
same,outcome,[3],inactive
same,outcome,[4],inactive
same,outcome,[5],inactive
same,outcome,[6],inactive
CCCCC(CC)COC(=O)Cl (stereo not given),outcome,[1],inactive
same,outcome,[2],inactive
same,outcome,[3],inactive
same,outcome,[4],inactive
same,outcome,[6],inactive
same,outcome,[7],inactive
same,outcome,[9],inactive
same,outcome,[8],inactive
O=C1C=CC(=O)c2ccccc21,outcome,[1],inactive
same,outcome,[2],inactive
same,outcome,[3],inactive
same,outcome,[4],inactive
same,outcome,[5],inactive
same,outcome,[7],inactive
same,outcome,[9],inactive
same,AC50,[8],11.1 µM (active)
C=CC(F)(C(F)(F)F)C(F)(F)C(F)(F)F (stereo not given),outcome,[1],inactive
same,outcome,[2],inactive
same,outcome,[3],inactive
same,outcome,[4],inactive
same,outcome,[5],inactive
same,outcome,[6],inactive
same,outcome,[7],inactive
OC[C@@H](O)[C@H]1O[C@@H]2O[C@H](C(Cl)(Cl)Cl)O[C@@H]2[C@H]1O,outcome,[10],inactive
same,outcome,[1],inactive
same,outcome,[4],inactive
same,outcome,[6],inactive
same,outcome,[9],inactive
same,outcome,[8],inactive
C=CCc1ccccc1O,outcome,[1],inactive
same,outcome,[2],inactive
same,outcome,[3],inactive
same,outcome,[4],inactive
same,outcome,[5],inactive
same,outcome,[6],inactive
same,outcome,[7],inactive
same,AC50,[8],48.6 µM (active)
C=C(C)[C@@H]1CC=C(C=O)CC1,outcome,[1],inactive
same,outcome,[3],inactive
same,outcome,[4],inactive
same,outcome,[5],inactive
same,outcome,[6],inactive
same,outcome,[7],inactive
same,outcome,[8],inactive
Nc1nc(=S)[nH][nH]1,outcome,[1],inactive
same,outcome,[4],inactive
same,outcome,[5],inactive
same,outcome,[6],inactive
same,outcome,[7],inactive
same,outcome,[8],inactive
O=C=Nc1ccc(Cl)cc1,outcome,[1],inactive
same,outcome,[2],inactive
same,outcome,[3],inactive
same,outcome,[4],inactive
same,outcome,[5],inactive
same,outcome,[6],inactive
same,outcome,[7],inactive
same,outcome,[9],inactive
same,outcome,[8],inactive
O=c1oc2ccccc2c(O)c1C(CC(O)c1ccc(-c2ccc(Br)cc2)cc1)c1ccccc1 (stereo not given),AC50,[1],8.18 µM (active)
same,outcome,[1],inactive
same,outcome,[2],inactive
same,AC50,[3],13.7 µM (active)
same,outcome,[3],inactive
same,AC50,[4],21.1 µM (active) and 11.5 µM (active)
same,AC50,[5],41.7 µM (active)
same,outcome,[5],inactive
same,outcome,[6],inactive
same,AC50,[7],22.4 µM (active) and 8.54 µM (active)
same,outcome,[8],inactive
C#CCOC(=O)/C=C(C)/C=C/CC(C)CCCC(C)C (stereo not given),outcome,[1],inactive
same,outcome,[2],inactive
same,outcome,[3],inactive
same,outcome,[4],inactive
same,outcome,[5],inactive
same,outcome,[6],inactive
same,outcome,[7],inactive
same,outcome,[9],inactive
same,outcome,[8],inactive
CCOP(=O)(OCC)OC(=CCl)c1ccc(Cl)cc1Cl,outcome,[1],inactive
same,outcome,[2],inactive
same,outcome,[3],inactive
same,outcome,[4],inactive
same,outcome,[6],inactive
same,AC50,[7],1.83 µM (active)
same,AC50,[8],26 µM (active)
CC(C)N(C(=O)CCl)c1ccccc1,AC50,[1],33.4 µM (active)
same,outcome,[2],inactive
same,outcome,[3],inactive
same,outcome,[4],inactive
same,outcome,[5],inactive
same,AC50,[6],8.03 µM (active)
same,AC50,[7],51.7 µM (active)
C[N+](C)(C)Cc1ccccc1,outcome,[1],inactive
same,outcome,[2],inactive
same,outcome,[4],inactive
same,outcome,[5],inactive
same,outcome,[6],inactive
same,outcome,[7],inactive
same,outcome,[8],inactive
CCOC(=O)OC1=C(c2cc(C)ccc2C)C(=O)NC12CCC(OC)CC2 (stereo not given),outcome,[1],inactive
same,outcome,[3],inactive
same,outcome,[4],inactive
same,outcome,[6],inactive
same,outcome,[7],inactive
same,outcome,[8],inactive
CC(C)CC(C)(c1ccc(O)cc1)c1ccc(O)cc1,outcome,[1],inactive
same,outcome,[2],inactive
same,AC50,[4],11.1 µM (active)
same,outcome,[5],inactive
same,outcome,[6],inactive
same,AC50,[7],5.37 µM (active)
O=C(O)COc1cc(Cl)c(Cl)cc1Cl,outcome,[1],inactive
same,outcome,[3],inactive
same,outcome,[4],inactive
same,outcome,[5],inactive
same,outcome,[7],inactive
NC(=O)CCl,outcome,[1],inactive
same,outcome,[2],inactive
same,outcome,[3],inactive
same,outcome,[4],inactive
same,outcome,[5],inactive
same,outcome,[6],inactive
same,outcome,[7],inactive
same,outcome,[9],inactive
same,outcome,[8],inactive
O=C(CCl)Nc1ccccc1,AC50,[1],6.32 µM (active)
same,outcome,[2],inactive
same,outcome,[3],inactive
same,outcome,[4],inactive
same,outcome,[5],inactive
same,AC50,[7],43.7 µM (active)
same,outcome,[8],inactive
N#Cc1ccccc1N,outcome,[1],inactive
same,outcome,[2],inactive
same,outcome,[3],inactive
same,outcome,[4],inactive
same,outcome,[5],inactive
same,outcome,[6],inactive
same,outcome,[7],inactive
same,outcome,[9],inactive
same,outcome,[8],inactive
BrCC(Br)c1ccccc1 (stereo not given),outcome,[1],inactive
same,outcome,[2],inactive
same,outcome,[3],inactive
same,outcome,[4],inactive
same,outcome,[5],inactive
same,outcome,[6],inactive
same,outcome,[7],inactive
